# Data from PubChem BioAssay AID1159580 (chemical genetic matrix, 2015).
# About 2,000 (36%) of roughly 5,500 compounds were called active. Not shown: some 18% with an inconclusive outcome. The list shows a part of the results. Unmarked numbers belong to inactive results. No stated cut-off is given here; in the data, active means normalized growth mostly below about 0.91 (no sharp cut-off); inconclusive means no clear call, values can overlap the other calls; inactive means mostly above about 0.92.
# Assay: chemical genetic growth profiling, strain panel (AID 1159580);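 further: tested at 20 µM; growth read once vehicle control cultures reached saturation at 30 °C; 1 = growth at the plate median or of vehicle wells; lower values mean less growth of the strain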
# Conditions: growth OD
structure (smiles),measurement,setting,value
COC(=O)Nc1nc2ccc(Sc3ccccc3)cc2[nH]1,normalized growth,"S. cerevisiae deletion strains, locus YJR075W, strain HOC1, active compounds read low",0.982
same,normalized growth,"S. cerevisiae deletion strains, locus YKL009W, strain mrt4, active compounds read low",0.951
same,normalized growth,"S. cerevisiae deletion strains, locus YKL068W, active compounds read low",0.996
same,normalized growth,"S. cerevisiae deletion strains, locus YKL085W, strain MDH1 (second series), active compounds read low",0.959
same,normalized growth,"S. cerevisiae deletion strains, locus YKL085W, strain MDH1, active compounds read low",0.959
same,normalized growth,"S. cerevisiae deletion strains, locus YKL160W, strain elf1, active compounds read low",0.997
same,normalized growth,"S. cerevisiae deletion strains, locus YKL190W, strain CNB1, active compounds read low",0.996
same,normalized growth,"S. cerevisiae deletion strains, locus YKR001C, strain vps1, active compounds read low",0.978
same,normalized growth,"S. cerevisiae deletion strains, locus YKR026C, strain gcn3, active compounds read low",0.98
same,normalized growth,"S. cerevisiae deletion strains, locus YKR091W, strain srl3, active compounds read low",1.01
same,normalized growth,"S. cerevisiae deletion strains, locus YLL001W, strain dnm1, active compounds read low",1
same,normalized growth,"S. cerevisiae deletion strains, locus YLL026W, active compounds read low",0.992
same,normalized growth,"S. cerevisiae deletion strains, locus YLL041C, strain sdh2, active compounds read low",0.989
same,normalized growth,"S. cerevisiae deletion strains, locus YLR027C, strain aat2, active compounds read low",0.995
same,normalized growth,"S. cerevisiae deletion strains, locus YLR039C, strain RIC1, active compounds read low",0.95
same,normalized growth,"S. cerevisiae deletion strains, locus YLR058C, strain SHM2, active compounds read low",0.996
same,normalized growth,"S. cerevisiae deletion strains, locus YLR102C, strain apc9, active compounds read low",1
same,normalized growth,"S. cerevisiae deletion strains, locus YLR113W, strain HOG1, active compounds read low",0.957
same,normalized growth,"S. cerevisiae deletion strains, locus YLR221C, strain rsa3, active compounds read low",0.992
same,normalized growth,"S. cerevisiae deletion strains, locus YLR258W, strain gsy2, active compounds read low",0.99
same,normalized growth,"S. cerevisiae deletion strains, locus YLR262C, strain YPT6 (second series), active compounds read low",0.921
same,normalized growth,"S. cerevisiae deletion strains, locus YLR262C, strain YPT6, active compounds read low",0.965
same,normalized growth,"S. cerevisiae deletion strains, locus YLR268W, strain sec22, active compounds read low",1.01
same,normalized growth,"S. cerevisiae deletion strains, locus YLR320W, strain mms22, active compounds read low",0.998
same,normalized growth,"S. cerevisiae deletion strains, locus YLR330W, strain CHS5, active compounds read low",0.994
same,normalized growth,"S. cerevisiae deletion strains, locus YLR342W, strain FKS1 (second series), active compounds read low",0.93
same,normalized growth,"S. cerevisiae deletion strains, locus YLR342W, strain FKS1, active compounds read low",0.983
same,normalized growth,"S. cerevisiae deletion strains, locus YLR357W, strain rsc2, active compounds read low",0.951
same,normalized growth,"S. cerevisiae deletion strains, locus YLR370C, strain arc18, active compounds read low",1
same,normalized growth,"S. cerevisiae deletion strains, locus YLR371W, strain rom2, active compounds read low",1.01
same,normalized growth,"S. cerevisiae deletion strains, locus YLR384C, strain iki3, active compounds read low",0.996
same,normalized growth,"S. cerevisiae deletion strains, locus YLR418C, strain cdc73, active compounds read low",0.918
same,normalized growth,"S. cerevisiae deletion strains, locus YML016C, strain PPZ1, active compounds read low",0.989
same,normalized growth,"S. cerevisiae deletion strains, locus YML032C, strain rad52, active compounds read low",1
same,normalized growth,"S. cerevisiae deletion strains, locus YML120C, strain ndi1, active compounds read low",0.98
same,normalized growth,"S. cerevisiae deletion strains, locus YML124C, strain tub3, active compounds read low",0.181 (active)
same,normalized growth,"S. cerevisiae deletion strains, locus YMR058W, strain fet3, active compounds read low",0.994
same,normalized growth,"S. cerevisiae deletion strains, locus YMR078C, strain ctf18, active compounds read low",1.01
same,normalized growth,"S. cerevisiae deletion strains, locus YMR125W, strain sto1, active compounds read low",0.984
same,normalized growth,"S. cerevisiae deletion strains, locus YMR129W, active compounds read low",1
same,normalized growth,"S. cerevisiae deletion strains, locus YMR205C, strain PFK2, active compounds read low",0.988
same,normalized growth,"S. cerevisiae deletion strains, locus YMR223W, strain ubp8, active compounds read low",0.968
same,normalized growth,"S. cerevisiae deletion strains, locus YMR231W, strain pep5, active compounds read low",0.984
same,normalized growth,"S. cerevisiae deletion strains, locus YMR263W, strain SAP30, active compounds read low",0.973
same,normalized growth,"S. cerevisiae deletion strains, locus YMR307W, strain GAS1, active compounds read low",0.974
same,normalized growth,"S. cerevisiae deletion strains, locus YNL067W, strain RPL9B, active compounds read low",0.996
same,normalized growth,"S. cerevisiae deletion strains, locus YNL071W, strain lat1, active compounds read low",0.988
same,normalized growth,"S. cerevisiae deletion strains, locus YNL128W, strain TEP1, active compounds read low",1.01
same,normalized growth,"S. cerevisiae deletion strains, locus YNL153C, strain GIM3, active compounds read low",0.0686 (active)
same,normalized growth,"S. cerevisiae deletion strains, locus YNL183C, strain NPR1, active compounds read low",0.893
same,normalized growth,"S. cerevisiae deletion strains, locus YNL209W, strain ssb2, active compounds read low",1.01
same,normalized growth,"S. cerevisiae deletion strains, locus YNL233W, strain BNI4, active compounds read low",0.977
same,normalized growth,"S. cerevisiae deletion strains, locus YNL248C, strain rpa49, active compounds read low",0.999
same,normalized growth,"S. cerevisiae deletion strains, locus YNL250W, strain rad50, active compounds read low",1
same,normalized growth,"S. cerevisiae deletion strains, locus YNL271C, strain bni1, active compounds read low",1.01
same,normalized growth,"S. cerevisiae deletion strains, locus YNL298W, strain CLA4, active compounds read low",0.99
same,normalized growth,"S. cerevisiae deletion strains, locus YNL307C, strain MCK1, active compounds read low",0.993
same,normalized growth,"S. cerevisiae deletion strains, locus YNL322C, strain KRE1 (second series), active compounds read low",0.988
same,normalized growth,"S. cerevisiae deletion strains, locus YNL322C, strain KRE1, active compounds read low",1
same,normalized growth,"S. cerevisiae deletion strains, locus YNR049C, strain mso1, active compounds read low",0.997
same,normalized growth,"S. cerevisiae deletion strains, locus YNR052C, strain pop2, active compounds read low",1
same,normalized growth,"S. cerevisiae deletion strains, locus YOL006C, strain TOP1, active compounds read low",0.981
same,normalized growth,"S. cerevisiae deletion strains, locus YOL012C, strain htz1",0.49
same,normalized growth,"S. cerevisiae deletion strains, locus YOL147C, strain pex11, active compounds read low",0.996
same,normalized growth,"S. cerevisiae deletion strains, locus YOR001W, strain rrp6, active compounds read low",0.985
same,normalized growth,"S. cerevisiae deletion strains, locus YOR061W, strain CKA2, active compounds read low",0.994
same,normalized growth,"S. cerevisiae deletion strains, locus YOR069W, strain VPS5, active compounds read low",1
same,normalized growth,"S. cerevisiae deletion strains, locus YOR070C, strain gyp1, active compounds read low",0.99
same,normalized growth,"S. cerevisiae deletion strains, locus YOR080W, strain dia2, active compounds read low",0.993
same,normalized growth,"S. cerevisiae deletion strains, locus YOR083W, strain WHI5, active compounds read low",0.976
same,normalized growth,"S. cerevisiae deletion strains, locus YOR106W, strain vam3, active compounds read low",0.972
same,normalized growth,"S. cerevisiae deletion strains, locus YOR136W, strain idh2, active compounds read low",0.993
same,normalized growth,"S. cerevisiae deletion strains, locus YOR144C, strain elg1, active compounds read low",1
same,normalized growth,"S. cerevisiae deletion strains, locus YOR184W, strain ser1, active compounds read low",0.984
same,normalized growth,"S. cerevisiae deletion strains, locus YOR231W, strain MKK1, active compounds read low",0.973
same,normalized growth,"S. cerevisiae deletion strains, locus YOR265W, strain rbl2, active compounds read low",0.982
same,normalized growth,"S. cerevisiae deletion strains, locus YOR270C, strain vph1, active compounds read low",0.991
same,normalized growth,"S. cerevisiae deletion strains, locus YOR290C, strain snf2, active compounds read low",0.993
same,normalized growth,"S. cerevisiae deletion strains, locus YOR316C, strain cot1, active compounds read low",0.998
same,normalized growth,"S. cerevisiae deletion strains, locus YPL051W, strain arl3, active compounds read low",0.996
same,normalized growth,"S. cerevisiae deletion strains, locus YPL055C, strain LGE1, active compounds read low",0.953
same,normalized growth,"S. cerevisiae deletion strains, locus YPL078C, strain atp4, active compounds read low",0.994
same,normalized growth,"S. cerevisiae deletion strains, locus YPL106C, strain sse1, active compounds read low",1.08
same,normalized growth,"S. cerevisiae deletion strains, locus YPL240C, strain hsp82, active compounds read low",1
same,normalized growth,"S. cerevisiae deletion strains, locus YPL241C, strain CIN2, active compounds read low",0.0715 (active)
same,normalized growth,"S. cerevisiae deletion strains, locus YPL256C, strain CLN2, active compounds read low",0.959
same,normalized growth,"S. cerevisiae deletion strains, locus YPR119W, strain clb2, active compounds read low",1
same,normalized growth,"S. cerevisiae deletion strains, locus YPR141C, strain kar3, active compounds read low",1.02
same,normalized growth,"S. cerevisiae deletion strains, locus YPR163C, strain tif3, active compounds read low",0.986
same,normalized growth,"S. cerevisiae deletion strains, locus YPR167C, strain met16, active compounds read low",1
same,normalized growth,"S. cerevisiae deletion strains, strain wtn01, active compounds read low",0.998
same,normalized growth,"S. cerevisiae strains, strain wild type, active compounds read low",0.997
